ChEMBL document CHEMBL4888484, “Replenishing the malaria drug discovery pipeline: Screening and hit evaluation of the MMV Hit Generation Library 1 (HGL1) against asexual blood stage Plasmodium falciparum ,using a nano luciferase reporter read-out” (2022)
About 410 (8.5%) of roughly 4,800 compounds showed an effect of 50% or more. The sample as a whole holds a higher share of strong results than the screen did.

Each compound was assayed on Plasmodium falciparum (assay: Confirmatory screen in NF54 pLDH assay, in single point, at 2uM, 72h). Settings: timepoint 72 hour.
Format: functional, Erythrocyte

SMILES	% Inhibition [%]
COc1cc(CN(CC(N)=O)C(C)C)ccc1C	9
CN(C)c1cc(C(=O)N2CCOC3CCCCC32)ccn1 (stereo not drawn)	3
CCN(CCN(C)C)C(=O)c1cccc(-c2ccc3nccc(N)c3c2)c1	96
Cc1cccc(C(=O)Nc2ccc(N3CCCCCC3)cc2C(=O)O)c1	-10
c1ccc(Oc2ccnc(NCC34COCCN3CCOC4)n2)cc1	-13
CCN(CC)c1ccc(C(=O)Nc2ccc3nc(N4CCCC4)cc(C)c3c2)cc1	93
O=C(Nc1ncc(Cc2ccc(Cl)c(C(F)(F)F)c2)s1)c1ccc2nnsc2c1	10
Cc1ccc(-c2noc(CCC(=O)NC[C@H]3CCCO3)n2)c(=O)n1C(C)C	0
COc1ccccc1C(=O)N(Cc1cccs1)c1ccc(C)c(Cl)c1	1
Brc1ccc(Oc2ncc(CN3CCOCC3)s2)cc1	7
CCn1ccc([C@H](C)NC(=O)c2cc(-c3ccc(OC)cc3)nc3c2c(C)nn3C)n1	12
CCC1=NN2C(=NC(C(=O)O)=C[C@H]2c2ccc(O)cc2)N1	-3
O=C(Nc1ccc2c(c1)OCO2)c1c(-c2ccc(Cl)cc2)nc2n1CCS2(=O)=O	6
CC(C)(C)n1nc2nc(NCCN3CCCCC3)nc(-c3ccc(F)c(Cl)c3)c2c1N	76
CC1(C)Oc2ccc(NC(=O)COc3ccccc3)cc2NC1=O	12
Cc1ccc(-c2ccc(CN(CC(=O)NCC(=O)O)C(C)C)s2)cc1	13
CCC(C)(CC)[C@@](O)(C#CC[N+]1(Cc2ccccc2)CCCCC1)c1ccccc1	22
COc1ccc(NC(=O)N2CC[C@H](CC(=O)NCc3ccccc3)C2)cc1OC	-11
CCOc1ccc2ccccc2c1C(=O)Nc1cc(C)nn1-c1nc2c(c(=O)[nH]1)CCC2	91
O=C(Nc1ccncc1)c1nc(N2CCCC2)ncc1Br	-9
O=C(c1cncc(Br)c1)N1CC[C@H](c2nc(C3CCOCC3)no2)C1	10
COc1ccc(CNCCC2C(C)CN(C)C(C)C2Cc2ccccc2)cc1 (stereo not drawn)	66
CCn1cc(S(=O)(=O)N2CC(Oc3cccc(-c4nc(C)no4)c3)C2)cn1	7
Cc1cc(F)ccc1-n1ccc(C(=O)N(C[C@H]2CCOC2)C2CC2)n1	-12
Cc1cc(C(=O)N[C@@H](C)c2nnc3n2CCCCC3)c(C)s1	3
FC(F)(F)c1cnc(N2CCOC3(CCOCC3)CC2)s1	9

SMILES	% Inhibition [%]
CCCNC(=O)CS(=O)(=O)Cc1cccc(Br)c1C	-14
CC1CCCN(c2nc(O)c3c(n2)NC(=O)CC3c2cccc(C(F)(F)F)c2)C1 (stereo not drawn)	9
CC[C@@]1(C)CCCN(C(=O)Cc2c(C)noc2Cl)C1	87
CS(=O)(=O)n1c(CCCc2ccccc2)nc2ccccc21	15
O=C(Cc1c[nH]c2ccccc12)N1CCc2ccccc2C1	-17
c1ccc(-c2cn(-c3ccccc3)c3ncnc(N4CCCC4)c23)cc1	13
O=C(Nc1c(S(=O)(=O)c2ccccc2)c2nc3ccccc3nc2n1CCc1ccccc1)c1ccc(Cl)cc1	96
COc1ccc(CN(C)[C@H]2CCc3nn(C)c(=O)n3CC2)c(Cl)c1OC	1
Cn1cc2c(n1)CCC[C@@H]2NC(=O)c1cccc(C(=O)NC2CC2)c1	0
Nc1nc2c(s1)CN(CCc1ccccc1)CC2	41
O=C(O)Cc1cccc(NC(=O)C2C3Cc4ccccc4C32)c1 (stereo not drawn)	2
O=C(C1CN(c2ncc(C(F)(F)F)cc2Cl)C1)N1CCCC1	11
CN(C)c1ccc2c(c1)CN(C(=O)c1ccccc1S(C)(=O)=O)CC2	-5
O=C(Cc1ccc(C(=O)Nc2nc(-c3ccccc3)cs2)cc1)c1ccccc1	12
COC(=O)C1C2CCC(C2)C1NC(=O)c1ccncc1 (stereo not drawn)	2
Cc1ccc(NC(=O)CN2N=C(C(=O)Nc3ccccc3)CCC2=O)cc1	-10
Cc1cc(C)n(-c2ccc(N3CC4CCC3C4)nc2)n1 (stereo not drawn)	-2
O=C(c1cnc2ccccc2n1)N1CCCC1	-1
O=S(=O)(N[C@H]1CCc2nnc(-c3ccc(F)cc3)n2C1)c1cccnc1	13
O=C(Nc1ccc(Cl)c(Cl)c1)Nc1ccc(Cl)cc1NC(=O)Nc1ccc(Cl)c(Cl)c1	65
Cc1cccc(CNc2cc([C@H]3C[C@@H](N)C3)nc(N3CCCC3)n2)c1	14
Cc1cc(-n2c(C)cc(C(=O)Cn3c(C(F)(F)F)ccc(C(N)=O)c3=O)c2C)no1	23
Cc1cc[n+]2c(-c3ccccc3)cc(-c3ccccc3)nc2c1	50
O=c1[nH]c2cc3c(cc2c(=O)n1Cc1nc(-c2ccc(Cl)cc2)no1)OCO3	9
CCOc1ccc(C/C(=C/N)c2nc(-c3ccc(Cl)cc3)cs2)cc1	15
CCn1ncc2ccc(N[C@@H](C)C3(O)CCOCC3)cc21	12

SMILES	% Inhibition [%]
Cc1cc(C(=O)NCc2ccncc2)no1	-10
CC(C)N(CC(=O)Nc1nccs1)Cc1ccccn1	59
O=C(NCC1(Cc2ccccc2)CCC1)N(CCO)C1CC1	-1
Cc1cc(C)cc([C@@H](O)CNC(=O)NCC(C)(C)c2ccncc2)c1	3
O=C(Nc1ccccc1)C(=O)Nc1ccc2ncc(Cl)n2c1	7
CCOc1cc(CNCCCn2ccnc2)ccc1OCc1ccccc1	23
CCOC(=O)c1ncn(C2CCCCC2)c1N	10
Cc1cccc(C)c1Oc1ccccc1NC(=O)CCc1nnc[nH]1	4
Cc1ccccc1N1CCN(C(=O)c2ccc3ncccc3c2)CC1	9
Cc1ccc(NCc2ccc(OCc3cccc4ccccc34)c(Br)c2)cc1	11
CCOC(=O)c1cc(NC(=O)C(C)(C)NC(=O)OC(C)(C)C)c(F)cc1C	8
COc1ccc(-c2noc(CCn3c(=O)[nH]c4cc5c(cc4c3=O)OCO5)n2)c(OC)c1	6
FC(F)(F)c1nnc(NCc2cncs2)s1	-7
CCN1CCC2CCC(C1)N2C(=O)Nc1ccc(OC2CCC2)c(F)c1 (stereo not drawn)	-18
CC1(C)CC(=O)C2(Cc3ccccc3N3CCN(Cc4ccccc4)C[C@H]32)C(=O)C1	12
COc1ccc([C@H](NC(=O)CCc2ccccc2)c2c(O)ccc3ccccc23)cc1	-6
CN1CCC(=O)Nc2cc(C(=O)NCCS(=O)(=O)NCC3CCC3)ccc21	6
Cc1cccnc1C(F)(F)C(=O)Nc1cc(C)c(O)c(C)c1	11
O=S(=O)(c1ccccc1)N1CCN(S(=O)(=O)c2ccc(Cl)cc2)C1	11
Cc1cc(C)n(C(=O)Cn2nc(C(F)F)cc2C)n1	11
CC1CCCCC1OCCN1CCOCC1C(N)=O (stereo not drawn)	7
Cc1ccc(NC(=O)Cn2c(=O)n(Cc3ccco3)c(=O)c3ccccc32)c(C)c1	-13
O[C@H]1CNCC[C@@H]1Nc1cc(-c2ccccc2)nc2ccccc12	76
CCc1ccc(NC(=O)Cc2c(C)nc3nc(-c4ccccc4C)nn3c2C)cc1	3
Cc1nn(-c2ccccn2)c(O)c1C(c1ccccc1)c1c(C)nn(-c2ccccn2)c1O	86
O=C(Nc1ccc(F)cc1)c1c(-c2ccc(Cl)cc2)nc2n1CCS2(=O)=O	-4

SMILES	% Inhibition [%]
Cc1nn(C)c(NC(=O)Nc2cccc(Cl)c2)c1C1=CCCCC1	-9
O=C(Nc1ccc2c(c1)CNCC2)C1CC1c1ccc(F)c(F)c1 (stereo not drawn)	15
CCOC(=O)C(C)NC(=O)C(C)NC(=O)c1ccc(F)c(C#N)c1 (stereo not drawn)	7
CNc1nc(NCCc2ccccc2)nc2ccccc12	92
CC(=Cc1cn(C(C)(C)C)nn1)c1nc(C)c(C#N)c(=O)[nH]1	10
FC(F)Oc1ccc(-c2c[n+](-c3cccc(C(F)(F)F)c3)c3n2CCCCC3)cc1	42
Cn1c(=O)c2c(-c3ccc(Cl)cc3)n(-c3cccc4cccc(N)c34)cc2n(C)c1=O	91
C#CCN(CCCc1ccccc1C)[C@H]1CCS(=O)(=O)C1	-23
COc1cc([C@@H]2C=C(c3ccc(Cl)cc3)Nc3ncnn32)ccc1OCc1ccc(Cl)cc1	4
O=C1c2cc3ccccc3n2C[C@](C(=O)NC2CCCCCCC2)(c2ccccc2)N1Cc1cccc(Cl)c1	-5
COc1cccc(CNC(=O)Cn2c(=O)n(C)c(=O)c3c2c(-c2ccccc2)cn3C)c1OC	-10
COc1ccc(N2CCN(c3nc(-c4ccccc4)cs3)CC2)cc1	0
CC1(CCCCNC(=O)N2CC[C@H](S(C)(=O)=O)C2)OCCO1	6
Clc1ccc(COc2ccc(Cl)cc2CNCCCn2ccnc2)c(Cl)c1	100
COCCCNC(=O)c1cncc(Br)c1	-2
Cc1cc(Br)cc(N[C@H](c2cccnc2)c2ncc[nH]2)c1	6
COc1c(Cl)cc(Cl)cc1C#N	-17
COc1cc(C(C)(C)C)c(OCC(=O)N(c2ccccc2)c2ccccc2)cc1C(C)(C)C	7
c1csc(CNC2CCCCCCC2)c1	-2
CCN(C[C@H](C)C#N)C(=O)C(=O)Nc1ccc(F)cc1Cl	13
COCc1cc2nn(CC(=O)Nc3ccc(F)c(F)c3)c(=O)n2c(-c2ccccc2)n1	-15
O=C(COc1ccccc1)Nc1ccc2c(c1)C(O)=Nc1cccnc1O2	64
COc1ccc(C2=CN(CC(=O)c3ccc(Cl)cc3)C3=CCCCCN23)cc1	41
N#Cc1ccc2c(c1)N(Cc1ccccc1F)C(=O)[C@@H]1CCCN21	7
CC[C@@H](Cc1ccccc1Br)C(=O)NCCC(N)=O	-6
